Measured values from PubChem BioAssay AID463173 (ICCB-Longwood Screening Facility, Harvard Medical School, 2010).
The whole screen tested about 52,000 compounds, of which about 4,300 (8.3%) were called active. The sample as a whole holds a higher share of actives than the screen did. Unmarked numbers belong to inactive results. No stated cut-off is given here; in the data, active means survival mostly below about 52% (no sharp cut-off); inactive means mostly above about 56%.

What follows are compounds tested on DeltatarO mutant (assay: S. aureus survival, RN4220 and DeltatarO strains – OD600, teichoic acid synthesis inhibitors, primary screen (AID 463173)). Details: S. aureus RN4220 wild type/DeltatarO growth, OD600, 18 h, hits give low values, screened at 18.75 µg/mL (by protocol).

Structure (SMILES)	survival
CCc1ccc2[nH]cc(S(=O)(=O)c3ccc(C(C)C)cc3)c(=O)c2c1	62%
COc1ccc(-c2nn(-c3ccc(F)cc3F)c3c2cnc2ccc(F)cc23)cc1	79%
CCOc1ccc2nc(N3CCCC(C(=O)NCc4ccc(C)cc4)C3)sc2c1 (centres undefined)	71%
COc1c(Cl)cc(C(=O)Nc2cc(-c3nc4ccccc4[nH]3)ccc2C)cc1Cl	49%
COc1ccc2c(c1)c1c(c(=O)n(Cc3ccccc3)c(=O)n1Cc1ccccc1)n2C	-1% (active)
CN1CCN(Cc2nc(N)nc(Nc3ccccc3)n2)CC1	70%
CSc1ncc(C(=O)Nc2ccccc2C(=O)c2ccccc2)c(C)n1	64%
O=C(Cn1cc(SCc2ccc(C(F)(F)F)cc2)c2ccccc21)N1CCOCC1	85%
Cc1cc(OC(C)C(=O)Nc2sc3c(c2C(N)=O)CCCC3)ccc1Cl (centres undefined)	59%
CC(=O)Nc1ccc(NC(=O)CSc2nc3ccccc3nc2N2CCOCC2)cc1	83%
CCN(CC)C(=O)c1sc(NC(=O)C2c3ccccc3Oc3ccccc32)c(C(=O)OC(C)C)c1C	30% (active)
CCc1ccc(-c2nc3cc(NC(=O)c4ccc(F)cc4)ccc3o2)cc1	83%
CCOC(=O)c1c(C)oc2ncnc(Nc3ccc(CC)cc3)c12	85%
CC(C)(C)OC(=O)N1CCC(c2c(C(=O)NCc3cccs3)cnn2-c2ccc(F)cc2F)CC1	72%
Cc1ccc(C)c(N(C)C(=O)c2cc3c(s2)-c2ccccc2OC3)c1	-3% (active)
CN(Cc1ccccc1)c1nc(-c2ccc(F)cc2)cc(C(F)(F)F)n1	72%
CCOC(=O)c1cccc(NC(=O)CCNS(=O)(=O)c2cccc3nonc23)c1	46% (active)
CCn1c(SCC(=O)OC)nnc1-c1ccc(O)cc1	99%
CCc1ccc(N2C(=O)C3C(C(=O)OC)=NN(C(C)=O)C3C2=O)cc1 (centres undefined)	75%
COc1ccc(CN(C(=O)Nc2cccc(Cl)c2)c2ccccn2)cc1OC	92%
CCN(CC)N=Nc1ccc(NC(C)=O)cc1	113%
Cc1ccc(C(=O)Nc2ccc(-c3nc4ccccc4s3)c(O)c2)c(C)c1	84%
CCCCn1c(SCC(=O)Nc2ccc(OCC)cc2)nc2ccsc2c1=O	130%

Structure (SMILES)	survival
Cc1ccn2c(Nc3ccccc3C)c(-c3cccnc3)nc2c1	81%
O=C(OC1CSc2nc3ccccc3n2C1)c1ccccc1Cl (centres undefined)	95%
O=C1CCc2cc(S(=O)(=O)NCc3ccc(Cl)cc3)cc3c2N1CC3	77%
Cn1cc(-c2cc3n(n2)CCC(=O)N3CCCC(=O)Nc2ccccc2F)c2ccccc21	134%
CCc1ccc(-n2c(CCC(=O)O)ccc2-c2ccc(F)cc2)cc1	29% (active)
COc1ccc(-c2nc(Cn3c(SCc4ccc(C)cc4)nc4cccnc43)c(C)o2)cc1OC	113%
Cc1ccn2c(Nc3ccc(F)cc3)c(-c3ccccn3)nc2c1	105%
CC(=O)Nc1ccccc1-c1nc2ccccc2n(C(C)C(=O)Nc2cccc(C)c2C)c1=O (centres undefined)	100%
COc1ccc(CCNS(=O)(=O)c2ccc(N3CCCCS3(=O)=O)cc2)cc1	79%
O=C(CN1CCC(C(=O)c2ccc(F)cc2)CC1)Nc1ccccc1	83%
O=S(=O)(NCc1ccco1)c1cccc(S(=O)(=O)N2CCCCC2)c1	90%
CC1CCC(N2CC(=O)N(C3CCCC3)C(c3ccc(Cl)cc3)C2=O)CC1 (centres undefined)	79%
CCS(=O)(=O)N1CC(=O)N(c2cc(C)cc(C)c2)C(C)(C(=O)NC2CCCCC2)C1 (centres undefined)	92%
O=C(NCc1ccccc1)C(=O)NCC(c1cccs1)S(=O)(=O)c1ccccc1 (centres undefined)	52% (active)
Cc1cccc(C)c1-n1ncc(C(=O)N2CCN(c3ncccn3)CC2)c1C1CCN(C(=O)OC(C)(C)C)CC1	95%
Cc1cccc(C)c1NC(=O)c1ccc2nc(CCc3ccccc3)oc2c1	69%
COc1ccc(N2C(=O)CS(=O)(=O)C23C(=O)N(Cc2ccccc2F)c2ccccc23)cc1Cl (centres undefined)	75%
Cc1ccccc1C1CC(=O)Nc2ccc3ccccc3c21 (centres undefined)	93%
O=C(Cn1c(SCCOc2ccccc2Cl)nc2ccccc21)N1CCCCC1	34% (active)
COc1ccc2nc(N(Cc3cccnc3)C(=O)COc3ccccc3)sc2c1	90%
Cc1cc2n(n1)CCCN2C(=O)Nc1ccccc1C(F)(F)F	76%
COc1ccc(CNC(=O)c2cc3cc(C)ccc3n2C)cc1	74%
COC(=O)c1cc(NC(=O)Cn2ncc3c([nH]c4ccccc43)c2=O)cc(C(=O)OC)c1	66%

Structure (SMILES)	survival
COC(=O)c1c(NC(=O)c2cccs2)sc2c1C(C(=O)OC)CC2 (centres undefined)	94%
Cc1ccc2nc(/C(C#N)=C/c3ccc(-c4cccc(Cl)c4)o3)[nH]c2c1	6% (active)
Cc1[nH]c2ccccc2c1C(c1ccccc1)c1ccc(Cl)s1 (centres undefined)	0% (active)
O=C(c1ccc(Cl)cc1)N1CCN(CCc2ccncc2)CC1	103%
COCCNC(=O)c1ccc(-n2c(-c3ccccc3)cc3c2CCCCC3)cc1	110%
COc1ccc(CCNC(=O)c2ccc(Cn3c(SCc4ccccc4)nc4cccnc43)cc2)cc1	92%
CCOc1ccccc1NC(=O)c1c(NC(=O)c2cccc(C)c2)sc2c1CCCC2	76%
COc1ccc(Nc2ncnc3scc(-c4ccc(F)cc4)c23)cc1	92%
CC(C)(C)c1ccc(C(=O)NCC(=O)OCc2cc(=O)n3nc(C4CC4)sc3n2)cc1	85%
COc1cccc(-c2nnc(-c3ccccc3NC(=O)c3ccc(F)cc3F)o2)c1	78%
Cc1ccc(CNS(=O)(=O)c2ccc(C(=O)N(C)C)s2)cc1	-4% (active)
COc1ccc(CCCc2nnc(SCC(=O)Nc3ccc(F)cc3)o2)cc1C	89%
O=C(c1ccccc1)n1nc(-c2ccco2)nc1NCc1ccccc1Cl	103%
CCOc1cc(C2c3c(-c4cc(C)ccc4O)n[nH]c3C(=O)N2CCCOC(C)C)ccc1O (centres undefined)	90%
Cc1ccc(S(=O)(=O)NCC(c2ccc(N(C)C)cc2)N2CCc3ccccc32)cc1C (centres undefined)	131%
COc1ccc(Cl)cc1NC(=O)c1cc2nc(-c3ccc(C)cc3)cc(C(F)(F)F)n2n1	78%
Cc1nn(-c2nc(-c3ccc(F)cc3)cc(C(F)(F)F)n2)c(C)c1Br	-2% (active)
CC(=O)N(Cc1cccnc1)c1nc2ccc(F)cc2s1	81%
CCC(Sc1nc2ncccc2o1)C(=O)Nc1ccc(OC)c(OC)c1 (centres undefined)	79%
Cc1cc(C)c(NC(=O)CCS(=O)(=O)c2cc3c(cc2Cl)NC(=O)CO3)c(C)c1	80%
CC(Oc1ccccc1F)C(=O)Nc1ccc(-c2nc3ccccc3s2)cc1 (centres undefined)	107%
Cc1cccc(N2CCn3c2nc2c3c(=O)n(CCCc3ccccc3)c(=O)n2C)c1	76%
CCOC(=O)c1c(NC(=O)c2ccc(F)cc2)sc2c1CCC(CC)C2 (centres undefined)	9% (active)

Structure (SMILES)	survival
COc1cccc(C2Nc3ccccc3-c3nnc(SCc4ccccc4)nc3O2)c1OC (centres undefined)	140%
CCOc1cc(CNC(=O)c2ccc3c(c2)NC(=O)C2CCCCN32)cc(OCC)c1OCC (centres undefined)	107%
Cc1ccc(S(=O)(=O)c2nc(-c3ccco3)oc2SCC(C)C)cc1	48% (active)
COc1ccc(OCCn2cc(C(=O)c3ccco3)c3ccccc32)cc1	56%
O=C(Nc1cc2c(cc1C(=O)c1ccccc1Br)OCCO2)c1ccccc1	68%
CC(C)C(=O)Nc1cccc(-c2nc3ccccc3o2)c1	112%
COc1ccc(NC(=O)C(Cc2c[nH]c3ccccc23)NC(=O)OC(C)(C)C)cc1 (centres undefined)	48%
Cc1ccc(CSc2nc3ccncc3n2Cc2nc(-c3ccccc3C)oc2C)cc1	-4% (active)
CCOC(=O)c1ccc(NC(=O)c2cnn(-c3ccc(C)cc3C)c2C2CCN(C(=O)OC(C)(C)C)CC2)cc1	93%
COc1ccc(NC(=O)c2ccco2)cc1NC(=O)c1ccc(OC(C)C)cc1	121%
COc1ccc(NC(=O)c2cc3c([nH]c2=O)CC(c2ccccc2)CC3=O)cc1 (centres undefined)	91%
Cc1ccc2[nH]c3c(=O)n(CC(=O)NC(C)C)ncc3c2c1	6% (active)
CCOC(=O)c1noc2ncn(CC(=O)O)c(=O)c12	54%
Cc1c(C(=O)N(C)C)sc2c1c(=O)n(-c1ccc(Cl)c(Cl)c1)c(=O)n2CC(=O)Nc1cccc(C(F)(F)F)c1	46% (active)
Cc1cccc(N2CCN(C(=O)c3cc4c(=O)oc5ccccc5c4s3)CC2)c1C	66%
CCc1c(C)nc2nncn2c1Nc1ccc(Cl)cc1	91%
Cc1ccc(C)c(CN2C(=O)c3ccccc3Sc3ccc(C(=O)NCc4ccc5c(c4)OCO5)cc32)c1	89%
COc1c(Cl)cc(C(=O)Nc2cccc(-c3nc4ccccc4[nH]3)c2)cc1Cl	15% (active)
Cc1ccccc1Nc1c(-c2ccc(N3CCOCC3)cc2)nc2ccc(Br)cn12	74%
COc1ccc(Cl)cc1NC(=O)Cn1c(=O)n(Cc2nc(C)no2)c(=O)c2ccccc21	83%
